The structures appear in SMILES notation. In all, about 310,000 compounds went through this assay and about 14,000 (4.5%) showed an effect of 50% or more. Effects have a minus sign here. The entries come from a sample that favours strong results as a whole.
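Also: peak tail current of the secondary pulse compared with the same well before compound.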

The target in the assay is human ether-à-go-go-related gene (hERG) potassium channel (human, UniProt Q12809). The assay is described as follows: primary screen, population patch clamp on CHO cells stably expressing hERG; higher = less effect of the substance.
Sequence of human ether-à-go-go-related gene (hERG) potassium channel (Q12809 whole entry, looked up): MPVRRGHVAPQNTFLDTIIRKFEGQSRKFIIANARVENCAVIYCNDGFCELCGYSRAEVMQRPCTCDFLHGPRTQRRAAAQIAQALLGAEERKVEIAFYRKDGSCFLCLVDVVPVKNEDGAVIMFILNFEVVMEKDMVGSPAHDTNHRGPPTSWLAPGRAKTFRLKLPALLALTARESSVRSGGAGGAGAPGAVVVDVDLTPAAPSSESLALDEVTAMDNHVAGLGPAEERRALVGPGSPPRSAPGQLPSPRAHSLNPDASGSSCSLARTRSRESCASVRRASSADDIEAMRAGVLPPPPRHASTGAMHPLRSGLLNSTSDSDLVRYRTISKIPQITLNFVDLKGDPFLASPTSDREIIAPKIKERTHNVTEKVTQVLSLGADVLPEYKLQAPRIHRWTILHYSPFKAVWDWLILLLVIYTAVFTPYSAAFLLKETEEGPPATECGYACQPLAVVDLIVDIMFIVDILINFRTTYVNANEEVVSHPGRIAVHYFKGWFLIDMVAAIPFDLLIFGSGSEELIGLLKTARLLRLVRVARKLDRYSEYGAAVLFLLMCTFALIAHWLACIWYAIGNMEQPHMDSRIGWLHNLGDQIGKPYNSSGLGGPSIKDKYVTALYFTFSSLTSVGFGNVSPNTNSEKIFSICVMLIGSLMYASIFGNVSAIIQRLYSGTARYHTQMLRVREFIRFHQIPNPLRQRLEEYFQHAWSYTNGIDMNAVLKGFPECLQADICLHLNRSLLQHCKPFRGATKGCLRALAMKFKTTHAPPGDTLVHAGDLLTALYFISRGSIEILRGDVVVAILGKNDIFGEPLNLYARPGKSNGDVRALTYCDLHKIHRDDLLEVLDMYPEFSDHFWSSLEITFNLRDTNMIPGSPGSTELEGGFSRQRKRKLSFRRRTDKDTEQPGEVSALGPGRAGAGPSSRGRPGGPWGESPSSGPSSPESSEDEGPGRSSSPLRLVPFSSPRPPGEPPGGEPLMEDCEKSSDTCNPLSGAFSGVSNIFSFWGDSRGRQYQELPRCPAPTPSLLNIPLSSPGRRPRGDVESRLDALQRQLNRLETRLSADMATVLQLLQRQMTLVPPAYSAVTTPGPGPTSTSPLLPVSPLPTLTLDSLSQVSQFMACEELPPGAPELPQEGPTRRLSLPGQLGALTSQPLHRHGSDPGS
In the case of `Cc1ccc(S(=O)(=O)N2CCN(Cc3nc4ccccc4[nH]3)CC2)cc1C`, the “hERG current change (%, negative = inhibition) at 10uM” value is reported as -45.1%.
For `CC(NC(=O)c1cc2ccccc2o1)c1cccs1` (stereo not shown), the “hERG current change (%, negative = inhibition) at 10uM” value is on record as -15.6%.
In the case of `CCC(=O)N1CCN(c2ccc(Cl)cc2NC(=O)Cc2ccc(Cl)cc2)CC1` it was -54.5%; in that of `CCNC(=O)NC(=O)COC(=O)CCc1nc(=O)c2ccccc2n1C`, 4.87%.
The figure for `COc1ccc(-n2c(C)cc(/C=C3/SC(=S)N(C)C3=O)c2C)cc1` is 20.7%.
Consider `S=C(Nc1ccc(Cl)cc1Cl)N1CCOCC1`, for which the “hERG current change (%, negative = inhibition) at 10uM” value was 11.1%.
The figure for `COc1ccccc1C(=O)N/C(N)=N/c1nc2ccccc2o1` is 1.36%.
As to `Cc1cc(C)n(-c2ccc(Cl)c(C(=O)OCC(=O)N3CCCCC3C)n2)n1` (stereo not shown), the “hERG current change (%, negative = inhibition) at 10uM” value is -4.12%.
Take `CCOc1cc(C2Nc3ccccc3C(=O)N2c2ccccc2)ccc1O` (stereo not shown): the “hERG current change (%, negative = inhibition) at 10uM” value worked out at 4.38%.
For the compound `COc1cccc(CC2(CO)CCCN(C/C=C/c3ccccc3OC)C2)c1` (stereo not shown), the “hERG current change (%, negative = inhibition) at 10uM” value is -73.2%.
Regarding `Oc1ccc(N2CCN(CC(O)c3ccccc3)CC2)cc1` (stereo not shown), the “hERG current change (%, negative = inhibition) at 10uM” value is recorded as 10.4%.
As to `O=C(CCCN1C(=O)/C(=C/c2ccc(F)cc2)SC1=S)NCCCn1ccnc1`, the “hERG current change (%, negative = inhibition) at 10uM” value is given as -71%.
In the case of `Cc1cc(CN2CCN(CC(=O)Nc3cc(C(F)(F)F)ccc3-n3cncn3)CC2)no1` it was -69.8%; in that of `O=C(c1cc(Cl)nc2ccccc12)N1CCN(Cc2ccc3c(c2)OCO3)CC1`, -37.9%; in that of `COc1ccc(OC)c(S(=O)(=O)N2CCCC(C(=O)NCCN3CCOCC3)C2)c1` (stereo not shown), 21.2%.
The figure for `CCCc1cc(Nc2cccc(OC)c2)n2ncnc2n1` is -28.5%; for `N#CCN1CCCC(C(N)=O)C1` (stereo not shown) it is 0.891%.
In the case of `COc1cc(CN2CCN(Cc3ccc(C(F)(F)F)cc3)CC2)cc(OC)c1OC.O=C(O)C(=O)O` it was -54.1%; in that of `CC(=O)Nc1ccc(OCC(O)CN2CCN(S(=O)(=O)c3ccc(NC(C)=O)cc3)CC2)cc1` (stereo not shown), -8.63%; in that of `Clc1nc(CN2CCCCC2)nc2sc3c(c12)CCCC3`, -23.1%.
For the compound `COc1cc(NC(=O)CCN2CCN(Cc3ccccc3)CC2)cc(OC)c1`, the “hERG current change (%, negative = inhibition) at 10uM” value was -20.1%.
Consider `CNc1oc(/C=C/c2ccccc2)nc1C#N`, for which the “hERG current change (%, negative = inhibition) at 10uM” value is given as 8.33%.
As for `Cc1c(CCC(=O)NCCCn2ccnc2)c(=O)oc2cc3occ(C(C)(C)C)c3cc12`, the “hERG current change (%, negative = inhibition) at 10uM” value was -77.7%.
In the case of `CN(C)S(=O)(=O)c1ccc(N2CCCC2)c(C(=O)Nc2cccc(F)c2)c1` it was 0.224%.
Take `CCOC(=O)C1(Cc2ccc(Cl)cc2)CCN(C(=O)c2ccoc2)CC1`: the “hERG current change (%, negative = inhibition) at 10uM” value was -49.4%.
The figure for `CN1CCC(NC(=O)c2cc(-c3cccc(Br)c3)nc3ccccc23)CC1` is -69.7%; for `COc1ccccc1N(CC(O)COc1c(C)cc(C)cc1C)S(=O)(=O)c1ccccc1` (stereo not shown) it is -0.161%; for `CCN1CCN(C(c2ccccc2F)c2nnnn2Cc2ccc3c(c2)OCO3)CC1.Cl` (stereo not shown) it is -37.6%.

The values above are taken from paper PMC4336329 (PLoS ONE, 2015).
